# Epigenetic reg: regulators of epigenetic silencing causing reporter derepression in mouse cells; murine LDR cells, GFP reporter derepression, 30 h; Potency, µM (series often up to 53.9 µM), for the others: at the highest dose GFP activation, hits mostly activators; hit rate 0.2% among 280,000; active means well fitted activation curve with a large enough effect; inconclusive means small, poorly fitted or top-dose-only effect; further: potency means the concentration at half of the fitted maximal effect; % of control where 0% means no effect; nearly all actives have a fitted effect of over 60% in size
#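 Derepression of a silenced CMV-GFP reporter in murine LDR cells is scored by enumerating GFP-positive cells with a laser-scanning microplate cytometer after 30 hours of treatment at 37 C.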
# TRHR ag: activates the human TRH receptor | hit rate 0.18% among 360,000 | activation, % at 2 µM | TRHR cells, calcium flux fluo-8, FDSS agonist mode | P34981; further: 0% is about no effect
# Target sequence (P34981 whole entry, looked up): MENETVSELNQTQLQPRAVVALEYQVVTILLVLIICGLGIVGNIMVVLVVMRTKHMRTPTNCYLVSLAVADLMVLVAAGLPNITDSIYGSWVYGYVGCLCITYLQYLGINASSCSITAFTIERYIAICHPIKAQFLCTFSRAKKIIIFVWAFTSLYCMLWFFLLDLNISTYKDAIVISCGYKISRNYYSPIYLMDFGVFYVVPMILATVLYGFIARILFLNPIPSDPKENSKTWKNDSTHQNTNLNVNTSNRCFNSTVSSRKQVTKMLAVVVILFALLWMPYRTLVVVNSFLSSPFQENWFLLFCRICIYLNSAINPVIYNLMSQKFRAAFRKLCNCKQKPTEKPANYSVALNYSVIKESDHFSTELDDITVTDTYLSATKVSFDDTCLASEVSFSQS
#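 Read-out: compound-evoked intracellular calcium rise in TRHR cells, fluo-8 dye, kinetic FDSS fluorescence at 1 s/cycle following a 10-cycle baseline. Cells cultured overnight before dye loading (30 min–1.5 h, RT).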
# TRHR enhancer: allosterically enhances the human TRH receptor. P34981. TRHR cells, fluo-8 calcium fluorescence, EC20 TRH enhancement. enhancement, % at 2 µM. hit rate 0.66% among 360,000; in the data active means enhancement above about 30%; further: 0% is about no effect
#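 Enhancer read-out: after compound pinning and an initial kinetic agonist-mode read, an EC20 of TRH (10 nM final) was injected and fluo-8 calcium signal (Ex 480/Em 530) followed at 1 s/cycle for 100 cycles in TRHR-expressing cells.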
# D1 antag: human D1 dopamine receptor antagonism; P21728; HEK293 TREx D1 cells, calcium flux, dopamine EC80; active compounds read low; activity change, negative = inhibition, % at 10 µM; hit rate 3.2% among 360,000; AID 504652; in the data active means activity change below about -30%; further: on the % scale 0 is the no-effect control and ±100 the full control effect
#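 Tetracycline-induced HEK293 T-REx cells with force-coupled D1 receptor were loaded with a no-wash calcium dye. Compound was added after a 10 s baseline and read kinetically for 180 s; EC80 dopamine was then added and calcium flux followed another 180 s.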
# D1 ag: agonists of human D1 dopamine receptor; HEK293 T-REx D1 cells, calcium flux, agonist mode; P21728; activation, % at 2 µM; hit rate 1% among 360,000; AID 504660; further: 0% is about no effect
#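 Inducible HEK293 T-REx D1 cells, force-coupled to calcium signalling, were plated at 4000 cells/well with tetracycline and held overnight at 30 C. After no-wash calcium dye loading, compound-evoked calcium rise over 180 s flagged agonists.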
# D1 PAM: enhances dopamine response at the human D1 receptor; potentiation, % at 10 µM; AID 504651; HEK293 TREx D1 cells, calcium flux, dopamine EC20 potentiation; hit rate 0.036% among 360,000; P21728; in the data active means potentiation above about 30%; further: 0% is about no effect
# Numbers without * were called inactive; ? = inconclusive; · = no result shown; ! = repeats disagree. This is a sample that favours compounds with a hit; in the whole collection about 4.6% have one here. Unless noted, no stated cut-off is given here; in the data, active means activation above about 30%; inactive means the rest.
SMILES,Epigenetic reg,TRHR ag,TRHR enhancer,D1 antag,D1 ag,D1 PAM
O=c1c2ccccc2n(Cc2ccccc2Cl)c(=O)n1CCc1ccccc1,-2%,1,-7,5,3,2
O=C(NCc1ccccc1Cl)c1ccc(NC(=O)c2nsc3ccccc23)cc1,1%,0,-2,-2,3,-2
CCOC(=O)c1ccc(NC(=O)CCc2nc(-c3ccc(C)cc3)no2)cc1,-1%,-2,15,1,45*,-9
O=C(CCC(=O)Nc1ccccc1Cl)NNC(=S)Nc1ccccc1C(F)(F)F,·,0,6,11,2,5
CN1CCN(c2ccc(NC(=O)c3ccc(Oc4ccccc4)cc3)cc2)CC1,·,-1,0,-58*,11,·
NS(=O)(=O)c1ccc(NC(=S)N2CCN(c3cccc(Cl)c3)CC2)cc1,-1%,0,-1,-8,4,-3
Cc1ccc(F)c(NC(=O)Nc2ccc3snnc3c2)c1,4%,2,-2,-27,13,-3
CCOc1ccccc1Oc1nc(C)nc2c1oc1ccccc12,1%,0,-1,5,0,-4
CCOC(=O)c1ccc(NCc2ccc(N(C)C)cc2)cc1,-1%,-2,4,-35*,5,-11
O=C(c1ccccc1Cl)N1CCCCC1CCN1CCCCC1 (centres undefined),-4%,2,0,3,3,-1
COc1ccc(CCNC(=O)c2ccc(Cn3c(=O)[nH]c4cc(OC)c(OC)cc4c3=O)cc2)cc1OC,-2%,0,-5,-35*,1,0
N#Cc1c2ccc(O)cc2n2ccccc12,-1%,25,-14,-3,58*,-5
Cc1ccccc1Oc1nc2c(c(=O)n(C)c(=O)n2C)n1Cc1ccc(Br)cc1,1%,-1,8,-3,3,0
COc1ccc(Cl)cc1NC(=O)CN1CCC(n2nnc3cc(C)ccc32)CC1,0%,0,0,-37*,2,-8
COc1ccc(C(=O)NC(CO)c2nnc(SCc3ccc(Cl)c(Cl)c3)n2C)cc1 (centres undefined),0%,0,-4,-34*,0,0
COC(=O)c1ccccc1SC1CC(=O)N(c2ccccc2)C1=O (centres undefined),4%,-1,-1,-15,1,-2
O=C(Nc1cccc(F)c1)c1ccc2oc(=O)n(Cc3ccccc3)c2c1,-5%,1,0,-1,5,-1
COc1cccc(CNC(=O)C2CCN(Cc3cc4ccccc4n3Cc3ccc(C)cc3)CC2)c1,0%,0,-6,20,4,2
Cc1ccc(CNC(=O)c2ccc3c(=O)c(O)c(-c4ccc(C)cc4)[nH]c3c2)cc1,3%,5,-1,-41*,8,-8
O=C(C1=NN(c2ccccc2)C2C(=O)N(c3ccccc3Cl)C(=O)C12)c1ccccc1 (centres undefined),0%,58*,5,-10,193*,-5
Cn1c(CN2CCN(C(=O)c3ccccc3)CC2)nc2cc([N+](=O)[O-])ccc21,0%,0,-2,-20,0,3
C[C@@H]1CN(C(=O)c2ccc(OC3CCN(S(=O)(=O)N(C)C)CC3)cc2)C[C@H](C)O1,·,0,5,-30*,3,2
O=c1[nH]c(/C=C/c2ccc(Br)cc2)nc2ccccc12,·,1,-1,-5,5,-5
COc1cccc(NC(=O)Nc2nc(SC(C)(C)C)ns2)c1,·,5,-10,-40*,30,-8
CCN(Cc1ccccc1)C(=O)CN(c1ccc(OC)cc1)S(=O)(=O)c1c(C)nn(C)c1C,2%,0,13,3,0,6
Cc1ccc(NS(=O)(=O)c2ccc(C)c(NC(=O)COc3ccccc3)c2)c(C)c1,-2%,-1,1,-46*,-2,-11
CCc1c(C)nc(N2CCN(c3ccc(F)cc3)CC2)[nH]c1=O,·,1,2,-9,7,-5
Cc1ccccc1CCN1CCCC(CN(C)C(=O)C(=O)c2ccco2)C1 (centres undefined),·,0,1,-17,6,-3
Cc1ccccc1CNC(=O)C(=O)NCC(c1ccco1)S(=O)(=O)c1ccc(F)cc1 (centres undefined),-1%,0,-4,·,7,-1
N#C/C(=C\c1ccc(-c2ccc(C(=O)O)cc2)o1)c1nc2ccccc2[nH]1,14%,31*!,4,3,43*,-2

# Assay outcomes: PubChem BioAssay, National Center for Advancing Translational Sciences (NCATS)
